Data on 20 molecules can be found in PubChem BioAssay AID1688 (National Center for Advancing Translational Sciences (NCATS), 2009).

Each structure is given as a SMILES string. Screen size: about 220,000 compounds; about 2,400 (1.1%) were called active. A call without a number means that no potency is given here. Inconclusive results (about 7%) are left out. Calls come from the whole dose curve; as a rule, active = well fitted inhibition curve with a large enough effect; inconclusive = small, poorly fitted or top-dose-only effect, or effect the other way; inactive = no such curve, though single readings can be large or run the other way. The sample as a whole holds a higher share of actives than the screen did.
Potency is the fitted concentration of half-maximal effect.

This assay can be described thus: qHTS Multiplex Assay to Identify Dual Action Probes in a Cell Model of Huntington: Aggregate Formation (GFP). Note: nearly all actives have a fitted effect of over 60% in size. The note with it: PC12 HttQ103-GFP aggregates, Acumen cytometry, 40 h; series mostly up to 9.22 µM. The text has this: NIH Chemical Genomics Center [NCGC]
NIH Molecular Libraries Probe Production centers Network [MLPCN]
Assay Submitter (PI): Wei Zheng
Huntington's disease is a neurodegenerative disorder caused by a trinucleotide repeat expansion in Exon 1 of the Huntingtin gene. The CAG trinucleotide encodes glutamine and polyglutamine expansions cause cell death in selective areas of the brain. Huntington polyglutamine repeats have the tendency to form aggregates which are observable in later stages of the disease. The exact nature of the aggregates, whether toxic, protective, or insignificant, is unclear.
A stable PC12 cell line containing a gene fusion of Exon 1 of the Huntingtin gene linked to GFP under the control of the inducible ecdysone promoter were used as the cell-based model of Huntington Disease for high throughput screening. Exon 1 of the Huntingtin gene contained an expansion of 103 polyglutamines (Q103) which, when expressed, caused cell death and distinct, bright GFP aggregates. The amount of cell death and the size and intensity of GFP aggregates increased over time and induction level. The cell death were quantified with a measurement of ATP content in the cells. A maximal 40-50% of cell death was observed when the Huntington gene was induced in this cell line.
We optimized this assay in a homogeneous 1536 well format. A quantitative high throughput screen (qHTS) was conducted on the PC12 cells which were induced to express the toxic fusion construct. Small molecules which reduced aggregate formation were identified bu using a laser scanning cytometer calibrated to detect the aggregates in cell lysates.
PC12 cells stably containing a construct with an ecdysone inducible promoter expressing GFP fused to the exon 1 of HTTQ103 (Huntington protein which containing a 103 ployglutamine expansion) were used.
NCGC Assay Protocol Summary:
Sequence, Parameter, Description
1, Reagent, 5 uL 1500 cells/well 1536 TC treated White clear bottom plate
2, Compound, 23 nL Tebufenozide inducer (100 nM final) to all columns
3, Compound, 23 nL 40 uM to 0.5 nM Libraries
5, Reagent, 5 ul ATPLite cell death assay reagent
6, Detector, Aggregate quantitation by Acumen Explorer
Media consisted of phenol red free DMEM + 5% equine serum (Hyclone # SH30072.03 ), 5% supplemented Bovine Calf Serum (Hyclone # SH30074.03 ), 1x pen/strep, no G418
Acumen Explorer was used to quantitate GFP aggregates using the following criteria: […] laser excitation, 500-530 nm emission, the PMT was set at a voltage of 450 volts, and objects ranging in size of […] in size having a signal of 6 STDEV above background were collected.
Control columns: 1 = DMSO, 2= 2 uM teb dilns (1:1), 4 = 100 nM Teb inducer. Sample columns received 100 nM Teb.
Consider `CCCCCn1c(=O)c(C(=O)NCc2ccccn2)c(O)c2ccccc21`, for which the Potency is 31.6 µM (active).
On to `CC1C2Cn3c(nc4ccccc43)C1N(C)O2` (stereo not given), for which the Potency entry is “inactive”.
With `CCCCCn1c(=O)c(C(=O)Nc2c(C)n(C)n(-c3ccccc3)c2=O)c(O)c2ccccc21`, the Potency entry is “inactive”.
`c1ccc2sc(SNC3CCCCC3)nc2c1`: the Potency result is “inactive”.
The result for `O=Cc1cn(Cc2ccc(F)cc2Cl)c2ccccc12` reads 10 µM (active); that for `CN1CCCC(=C(c2cccs2)c2cccs2)C1`, “inactive”.
The result for `COC([CH2][Hg])CNC(=O)c1ccccc1OCC(=O)O` (stereo not given) reads “inactive”; that for `CCCn1c(C(=O)c2ccccc2OC)nc2ccccc21`, “inactive”.
As to `Cc1ncc(CC(=O)n2cc(C(=O)c3cc(Cl)ccc3O)cn2)s1`, the Potency is 14.1 µM (active).
The result for `C=CCN1CCC23c4c5ccc(O)c4O[C@H]2C(=O)CC[C@@]3(O)C1C5` (stereo not given in full) reads “inactive”; that for `CCCCC(=O)N/N=C/c1c(O)n(CCC2=CCCCC2)c(=O)[nH]c1=O`, “inactive”; that for `CCCCC(=O)N/N=C/c1c(O)n(CC)c(=S)n(CC)c1=O`, 3.98 µM (active).
Take `CN1CCN(/N=C/c2c[nH]c3ccccc23)CC1`: the Potency result is “inactive”.
For the molecule `COc1cccc(CN2CCCC(C(=O)c3ccccc3SC)C2)c1O` (stereo not given), the Potency entry is “inactive”.
Take `CC[N+]1(CCOC(=O)C(O)(c2ccccc2)c2ccccc2)CCCCC1`: the Potency entry was “inactive”.
`O=C(N/N=C/c1ccc([N+](=O)[O-])o1)c1cc([N+](=O)[O-])cc([N+](=O)[O-])c1O`: the Potency entry is “inactive”.
As to `COc1ccc(-n2c(-c3ccccc3)nc3ccccc3c2=O)cc1`, the Potency entry is “inactive”.
`CC(C)c1ccc(-n2c(O)c(/C=N/N3CCOCC3)c(=O)[nH]c2=S)cc1`: the Potency entry is “inactive”.
In the case of `CC(Cc1ccccc1)NC=O` (stereo not given), the Potency entry was “inactive”.
The result for `CCCCC(=O)N/N=C/c1c(O)n(-c2ccccc2)c(=O)[nH]c1=O` reads “inactive”.
